PostGolgi ctrl = yeast control strain growth, post-Golgi counter-screen; efflux-deficient yeast background strain, growth absorbance A615, 16 h; inhibition, % at 10 µM; 98,000 compounds, 5% hits; AID 738
CYP2C9 act = activators of human CYP2C9. P11712. recombinant CYP2C9, luciferin-H conversion, luminescence; stronger effect = higher value; factor 1 = untreated enzyme, 0 = blocked. activation factor at 5 µM. 96,000 compounds, 1.4% hits. AID 1024;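 active means activation factor of 2 or more for CYP2C9 at a 5 µM dose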
PostGolgi yeast = growth inhibition of a yeast mutant, post-Golgi transport screen | post-Golgi transport phenotypic cell assay | inhibition, % at 10 µM | 98,000 compounds, 0.9% hits | AID 739;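 further: yeast cells grown in 1536-well plates; yeast grown about 18 h at 30C before absorbance read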
CYP2C9 inhib = human CYP2C9 inhibition; P11712; CYP2C9 Supersomes, luciferin-H conversion, luminescence; inhibition, % at 5 µM; 96,000 compounds, 20% hits; AID 777;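 active means blocking of liver enzyme CYP2C9 beyond about 50% at 5 µM, limit read from the data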
CYP2C19 act = increases human CYP2C19 enzyme activity; recombinant CYP2C19, luciferin-H EGE luminescence; stronger effect = higher value; 0 = fully inhibited enzyme, 1 = untreated enzyme; 96,000 tested, under 10 active; activation factor at 5 µM;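 active means activation factor of at least 2 at 5 µM in the primary screen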
Target sequence (P33261 whole entry, looked up): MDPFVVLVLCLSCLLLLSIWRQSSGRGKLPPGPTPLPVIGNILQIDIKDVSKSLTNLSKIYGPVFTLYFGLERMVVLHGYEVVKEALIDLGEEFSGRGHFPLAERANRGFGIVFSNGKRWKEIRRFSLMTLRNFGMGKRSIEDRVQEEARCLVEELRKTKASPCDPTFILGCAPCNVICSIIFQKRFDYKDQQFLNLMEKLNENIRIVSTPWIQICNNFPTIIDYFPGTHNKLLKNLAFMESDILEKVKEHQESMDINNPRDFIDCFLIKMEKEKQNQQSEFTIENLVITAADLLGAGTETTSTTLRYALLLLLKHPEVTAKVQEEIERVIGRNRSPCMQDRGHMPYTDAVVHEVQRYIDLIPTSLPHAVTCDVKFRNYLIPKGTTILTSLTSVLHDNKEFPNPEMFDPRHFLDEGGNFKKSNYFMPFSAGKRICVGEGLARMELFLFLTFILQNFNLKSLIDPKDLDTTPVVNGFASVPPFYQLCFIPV
CYP2C19 inhib = inhibitors of human CYP2C19. P33261. CYP2C19 Supersomes, luciferin-H EGE luminescence, 30 min. inhibition, % at 5 µM. 96,000 compounds, 21% hits;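 active means CYP2C19 inhibition above a set limit at 5 µM in the primary screen, cut at about 50% in these data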
Numbers stand for hits; n = inactive; x = no result shown. Hits are enriched below; roughly 32% of the tested compounds scored in any of these assays. Unless noted, no stated cut-off is given here; in the data, active means inhibition above about 30%; inactive means the rest.

SMILES | PostGolgi ctrl | CYP2C9 act | PostGolgi yeast | CYP2C9 inhib | CYP2C19 act | CYP2C19 inhib
Cc1ccc(S(=O)(=O)c2nc(NC3CCS(=O)(=O)C3)sc2Cl)cc1 (stereo unspecified) | n | n | n | n | n | n
CCOC(=O)N1CCN(Cc2nc3c(c(=O)[nH]c(=O)n3C)n2Cc2ccccc2C)CC1 | n | n | n | n | n | n
CCCCCCCn1c(=N)n(CC(=O)c2ccco2)c2ccccc21 | n | n | n | n | n | n
Cc1ccc2[nH]c3c(c2c1)CN(C(=O)CN1CCN(c2cccc(C)c2C)CC1)CC3 | n | n | n | 89 | n | n
Cc1nc2c(C(=O)NCc3ccc4c(c3)OCO4)c[nH]n2c(=O)c1Cl | n | n | n | 77.2 | n | n
O=C(CN1C(=O)COc2ccc(Cl)cc21)N1CCc2ccccc21 | n | n | n | n | n | n
COC(=O)c1ccc(CNC(=O)CNc2cc(C(F)(F)F)ccc2N2CCOCC2)cc1 | n | n | n | 95 | n | n
COc1ccc(Cl)cc1NC(=O)NC(C)c1ccncc1 (stereo unspecified) | n | n | n | 92 | n | 97
Cc1oc(-c2ccccc2Cl)nc1CSCC(=O)NC1CCCC1 | n | n | n | n | n | n
CCCc1nnc(NC(=O)CC(=O)Nc2ccccc2C(=O)O)s1 | n | n | n | n | n | n
CCOC(=O)c1sc(NC(C)=O)nc1C | n | n | n | n | n | n
CC1CCN(S(=O)(=O)c2ccc(NC(=O)CSc3nnnn3C)cc2)CC1 | n | n | n | n | n | n
N#CC1=C(N)N=C(SCc2cccc3ccccc23)C(C(N)=O)C12CCCCC2 (stereo unspecified) | n | n | n | 74.3 | n | 72.0
CCOC(=O)CC1C(=O)NC2CCCCC2N1C(=O)Nc1ccc(Cl)cc1 (stereo unspecified) | n | n | n | n | n | n
COC(=O)c1ccc(CSc2nnc(-c3ccncc3)n2Cc2ccccc2)o1 | n | n | n | 74 | n | 87
O=c1[nH]c2ccccc2nc1-c1cccs1 | n | n | n | n | n | n
Cc1cc(Cl)ccc1Oc1nc(-c2ccc(F)cc2)ccc1C#N | n | n | n | n | n | n
Cc1cc(C)n2c(SCC(=O)Nc3ccc(Cl)cn3)nnc2n1 | n | n | n | n | n | n
COc1ccc(C2C(C(=O)NCc3cccnc3)c3ccccc3C(=O)N2C)cc1OC (stereo unspecified) | n | n | n | 70 | n | n
Cc1ccc(SCc2noc(C(=O)NC(C)C)c2C(=O)O)cc1C | n | n | n | 80 | n | n
CCn1nc(C)c(C(=O)Nc2cc(Oc3cc(C)cc(C)c3)cc([N+](=O)[O-])c2)c1C | n | n | n | n | n | n
COc1ccccc1OCC(=O)N(Cc1nc(-c2ccc(Cl)cc2)no1)C(C)C | 45.8 | n | n | n | n | 77.6
O=C(NCC1CCCO1)Nc1ccc(Cl)cc1 (stereo unspecified) | n | n | n | n | n | n
CCC(=O)N1CCc2cc(S(=O)(=O)NC(C(=O)NCc3ccc(C)cc3)C(C)C)ccc21 (stereo unspecified) | n | n | n | n | n | n
COc1cccc(Nc2nc3ccccc3n3cnnc23)c1 | 33 | n | n | n | n | n
SMILES | PostGolgi ctrl | CYP2C9 act | PostGolgi yeast | CYP2C9 inhib | CYP2C19 act | CYP2C19 inhib
C=CCSc1nnc(-c2ccccc2NC(=O)CC)c(=O)[nH]1 | n | n | n | 52 | n | n
O=C(Nc1nnc(C23CC4CC(CC(C4)C2)C3)s1)c1ccco1 | n | n | n | n | n | n
CCCCOc1ccc(-c2nc(=S)[nH][nH]2)cc1 | n | n | n | n | n | n
COC(=O)c1ccc(NC(=O)CSc2nnc(C(C)NC(=O)c3ccccc3Cl)n2C)cc1 (stereo unspecified) | n | n | n | n | n | n
COCCn1c(SCc2nc3ccccc3c(=O)[nH]2)nnc1-c1ccncc1 | n | n | n | n | n | 52.4
Cn1c(N)c(C(=O)COC(=O)CCc2c[nH]c3ccccc23)c(=O)n(C)c1=O | n | n | n | n | n | 60
CCCc1cc(C(N)=O)c(NC(=O)c2ccoc2C)s1 | n | n | n | 88 | n | 67
c1ccc2c(c1)ncn2Cc1nnc2sc(-c3ccncc3)nn12 | n | n | n | n | n | 78.5
CCOC(=O)C1=C(CSc2nc(-c3ccncc3)ccc2C#N)OC(N)=C(C#N)C1c1cccnc1 (stereo unspecified) | n | n | n | 96 | n | 99
CCCCN(CCCC)c1nc2ccccc2nc1NS(=O)(=O)c1ccc(NC(C)=O)cc1 | n | n | n | 64 | n | n
CCOC(=O)Cc1csc(NC(=O)CSc2ncnc3c2cnn3-c2ccccc2Cl)n1 | n | n | n | 90 | n | 70
COc1ccc(NC(=O)CCC(=O)OCc2ccc(C(=O)Oc3ccc(Cl)cc3)cc2)cc1 | n | n | n | n | n | n
CCN1C(=O)c2cccc3c(S(=O)(=O)Nc4nc(C)cs4)ccc1c23 | n | n | n | 93 | n | n
O=C(COc1ccccc1Cl)Nc1cnn(Cc2ccccc2)c1 | n | n | n | n | n | n
CN(Cc1ccccc1)C(=O)CCNS(=O)(=O)c1ccc2c(c1)oc(=O)n2C | n | n | n | n | n | n
COc1cc(/C=C(/C(=O)c2cccs2)c2nc3ccccc3[nH]2)ccc1O | n | n | n | 55 | n | n
CC(=O)Nc1ccc(S(=O)(=O)NNC(=O)c2ccc(C)cc2)cc1 | n | n | n | n | n | 53.2
COc1cc2c(cc1NC(=O)CN1C(=O)NC3(CCc4ccccc43)C1=O)oc1ccccc12 (stereo unspecified) | 38 | n | n | n | n | n
COC(=O)c1ccc(Cn2cc(Cl)cn2)cc1 | n | n | n | 53 | n | 99
COCCCNC(=O)C1CCCN(C(=O)Nc2ccc(OC)cc2)C1 (stereo unspecified) | n | n | n | n | n | n
COc1cccc(-c2nnc(SCC(=O)Nc3ccc(OC)c(OC)c3)n2N)c1 | n | n | n | n | n | n
N#Cc1c(N)nc(SCc2ccccc2)c(C#N)c1-c1ccco1 | 37.4 | n | n | n | n | n
COc1cccc(C(CC(=O)Nc2cccc3ccccc23)NC(=O)c2ccccc2)c1 (stereo unspecified) | n | n | n | 81 | n | n
CC(C)CO/C(=N/S(=O)(=O)c1ccccc1)c1ccccc1 | n | n | n | 78 | n | 76
COc1ccc(NC(=O)CSc2ccccn2)cc1OC | n | n | n | n | n | n
SMILES | PostGolgi ctrl | CYP2C9 act | PostGolgi yeast | CYP2C9 inhib | CYP2C19 act | CYP2C19 inhib
CCOc1ccccc1OC(=O)c1ccco1 | 36 | n | n | n | n | n
CC(=O)c1sc(N)c(C(=O)OC(C)C)c1C | n | n | n | n | n | 80
Cc1ccccc1NS(=O)(=O)c1ccc(F)cc1 | n | n | n | 63.5 | n | 95.7
Cc1[nH]n(-c2ccccc2)c(=O)c1C(C[N+](=O)[O-])c1ccccc1Cl (stereo unspecified) | n | n | n | 92 | n | 88
CCOC(=O)Cc1cc(=O)n2[nH]c(C)c(-c3ccc(OC)cc3)c2n1 | n | n | n | n | n | n
CCOC(NC(=O)c1ccccc1)C(NC(=O)c1ccccc1)OCC (stereo unspecified) | n | n | n | n | n | 53
O=C1CC(c2ccccc2)n2nc(NC(=O)C3CCCO3)nc2N1 (stereo unspecified) | n | n | n | 79 | n | 91
Cc1oc(-c2ccccc2F)nc1CS(=O)(=O)CC(=O)N1CCOCC1 | n | n | n | n | n | n
O=C(O)CCC(=O)N1CCc2cc(S(=O)(=O)N(CCc3ccccc3)Cc3ccccc3)ccc21 | n | n | n | n | n | n

Screens from PubChem BioAssay.
